Assay [1] in a line: BSK_3C_VCAM1: BioMAP Diversity Plus: 3C Assay for Vascular cell adhesion molecule 1 (VCAM1) Biomarker Activity (AID 2282999). The conditions noted are these: BioMAP 3C HUVEC, VCAM1 ELISA, cytokine-stimulated; actives raise or lower the signal. An outline of the steps: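 Human umbilical vein endothelial cells were dosed with compound for 24 h, after which cell-surface VCAM-1 was quantified by ELISA. Bidirectional curve fitting used DMSO as negative control and activity baseline.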
(In general: ELISA stands for enzyme-linked immunosorbent assay.)

Assay [2] in a line: BSK_4H_Eotaxin3: BioMAP Diversity Plus: 4H Assay for Eotaxin 3 Biomarker Activity (AID 2283000).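 As to outcome: CCL26 protein level quantified by ELISA in parallel with SRB cytotoxicity check.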 The note with it: primary human endothelial cells (HUVEC); actives raise or lower the signal. An outline of the steps: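 Endothelial primary cells (human umbilical vein) exposed to compound for 24 h. ELISA detection of Eotaxin-3.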
Assay [3] deals with human Peroxisome Proliferator-activated Receptor delta (PPARd), PPARD (gene 5467) (UniProt Q03181). Description: ATG_PPARd_TRANS: Attagene TRANS-FACTORIAL HepG2 Assay for human Peroxisome Proliferator-activated Receptor delta (PPARd) (AID 2283002; active = hit-call score of the fitted dose curve at least 0.9, where 1 is the maximum). An outline of the steps: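 Multiplexed trans-activation format: HepG2 liver cells expressing exogenous NR-Gal4 chimeras and GAL4-UAS reporters were exposed for 24 h. Reporter mRNA was detected by RT-PCR with capillary electrophoresis fluorescence; activity fitted as gain of signal relative to DMSO.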

Read-out in assay [4]: Intercellular Adhesion Molecule 1 (ICAM1), ICAM1 (gene 3383)
Description: BSK_3C_ICAM1: BioMAP Diversity Plus: 3C Assay for Intercellular Adhesion Molecule 1 (ICAM1) Biomarker Activity (AID 2283003). The conditions noted are these: primary human endothelial cells (HUVEC); actives raise or lower the signal. An outline of the steps: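 ICAM-1 levels measured by ELISA after HUVEC cultures in the 3C system had been dosed for 24 h. Gain or loss of signal relative to DMSO was fitted in both directions.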

Assay [5] is described as follows: BSK_3C_Proliferation: Cell Proliferation Assessment in the BioMAP Diversity Plus: 3C Assay (AID 2283006).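 As to AC50: potency may reflect either rise or fall in cell number versus DMSO.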 The note with it: primary human endothelial cells (HUVEC). An outline of the steps:
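Read-out is total protein by SRB absorbance at 560 nm, taken as a proxy for relative cell number. Primary human umbilical vein endothelium cultured below confluence was dosed for 48 h, TCA-fixed and SRB-stained; curves were fitted bidirectionally versus DMSO.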

For assay [6], the target named is Peroxisome proliferator-activated receptor gamma (Homo sapiens) (UniProt P37231). Description: ATG_PPARg_TRANS: Attagene TRANS-FACTORIAL HepG2 Assay for human Peroxisome Proliferator-activated Receptor-gamma (PPARg) (AID 2283007; active = hit-call score of the fitted dose curve at least 0.9, where 1 is the maximum). An outline of the steps: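 Human hepatoma HepG2, transient MRTU transfection, 24 h treatment. mRNA reporter signal by RT-PCR plus capillary electrophoresis, fluorescence detection; fitted for increase over DMSO negative control.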

The target of assay [7] is Nuclear receptor subfamily 1 group I member 2 (Homo sapiens) (UniProt O75469). Description: ATG_PXR_TRANS: Attagene TRANS-FACTORIAL HepG2 Assay for human Pregnane X Receptor (PXR) (AID 2283008; active = hit-call score of the fitted dose curve at least 0.9, where 1 is the maximum). An outline of the steps: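 Measures mRNA induction of a GAL4-UAS-driven reporter in human HepG2 cells transiently expressing PXR fused to Gal4, following 24 h treatment. DMSO served as negative control and baseline.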

The target of assay [8] is human RAR-related Orphan Receptor gamma (RORg), RORC (gene 6097) (UniProt P51449). Description: ATG_RORg_TRANS: Attagene TRANS-FACTORIAL HepG2 Assay for human RAR-related Orphan Receptor gamma (RORg) (AID 2283011; active = hit-call score of the fitted dose curve at least 0.9, where 1 is the maximum). An outline of the steps: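 Activity is scored as increase in GAL4-UAS reporter mRNA over DMSO, detected by fluorescent RT-PCR and capillary electrophoresis in HepG2 cells transiently expressing a RORg-Gal4 chimera, 24 h after dosing.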

Read-out in assay [9]: E-selectin (Homo sapiens) (UniProt P16581)
Description: BSK_3C_Eselectin: BioMAP Diversity Plus: 3C Assay for Eselectin Biomarker Activity (AID 2283015).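 As to outcome: cell surface E-selectin protein quantified by ELISA 24 h after dosing.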 The note with it: primary human endothelial cells (HUVEC); actives raise or lower the signal. An outline of the steps:
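Human vascular endothelium from umbilical vein is exposed to test chemicals for 24 h. E-selectin levels are read by ELISA and compared with DMSO controls.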

Read-out in assay [10]: Monocyte Chemoattractant Protein-1 (MCP1), CCL2 (gene 6347)
Description: BSK_3C_MCP1: BioMAP Diversity Plus: 3C Assay for Monocyte Chemoattractant Protein-1 (MCP1) Biomarker Activity (AID 2283017). The conditions noted are these: primary human endothelial cells (HUVEC); actives raise or lower the signal. An outline of the steps: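 Endothelial cells from human umbilical vein are dosed with chemical, cultured 24 h, then assayed for MCP-1 by ELISA; both increases and decreases are modelled against DMSO controls.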

Read-out in assay [11]: Monocyte Chemoattractant Protein-1 (MCP1), CCL2 (gene 6347)
Description: BSK_4H_MCP1: BioMAP Diversity Plus: 4H Assay for Monocyte Chemoattractant Protein-1 (MCP1) Biomarker Activity (AID 2283018). The conditions noted are these: primary human endothelial cells (HUVEC); actives raise or lower the signal. An outline of the steps:
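ELISA read-out of MCP-1 from human vascular endothelial primary cells taken at 24 hours after compound exposure. Activity was fitted in both directions relative to DMSO, which served as negative control.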

Read-out in assay [12]: Human Leukocyte Antigen - DR isotype (HLADR), HLA-DRA (gene 3122)
Description: BSK_3C_HLADR: BioMAP Diversity Plus: 3C Assay for Human Leukocyte Antigen - DR isotype (HLADR) Biomarker Activity (AID 2283019).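 As to outcome: ELISA of cell-surface HLA-DR on HUVEC 24 h after dosing.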 The conditions noted are these: primary human endothelial cells (HUVEC); actives raise or lower the signal. An outline of the steps: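 Endothelial cells from human umbilical vein are treated with test chemical; after 24 h, HLA-DR levels are measured by ELISA. Data are fitted in both directions using DMSO as the baseline.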

The target in assay [13] is human Retinoic Acid Receptor gamma (RARg), RARG (gene 5916) (UniProt P13631). Description: ATG_RARg_TRANS: Attagene TRANS-FACTORIAL HepG2 Assay for human Retinoic Acid Receptor gamma (RARg) (AID 2283009; active = hit-call score of the fitted dose curve at least 0.9, where 1 is the maximum). An outline of the steps:
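Transient transfection of HepG2 with multi-reporter constructs, then 24 h chemical treatment. Total RNA isolated, reverse-transcribed, PCR-amplified, fluorescently labelled and resolved by capillary electrophoresis; activity scored as mRNA induction versus DMSO.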

For assay [14], the target named is Retinoic acid receptor RXR-alpha (Homo sapiens) (UniProt P19793). Description: ATG_RXRa_TRANS: Attagene TRANS-FACTORIAL HepG2 Assay for human Retinoid X Receptor alpha (RXRa) (AID 2283012; active = hit-call score of the fitted dose curve at least 0.9, where 1 is the maximum). An outline of the steps:
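Transient transfection of human HepG2 with multiple GAL4-UAS reporter constructs; 24 h compound exposure; total RNA isolated, reverse-transcribed, PCR-amplified, 6-FAM labelled, HpaI-cut, resolved by capillary electrophoresis. Positive-direction fit versus DMSO.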

For assay [15], the target named is human Thyroid Receptor alpha (THRa1), THRA (gene 7067) (UniProt P10827). Description: ATG_THRa1_TRANS: Attagene TRANS-FACTORIAL HepG2 Assay for human Thyroid Receptor alpha (THRa1) (AID 2283014; active = hit-call score of the fitted dose curve at least 0.9, where 1 is the maximum). An outline of the steps: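 First, HepG2 cells receive multiple GAL4-UAS reporter units and the chimeric receptor. They are then dosed for 24 h, after which RNA is reverse-transcribed, amplified, labelled, HpaI-cut and sized by capillary electrophoresis; gain relative to DMSO is scored.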

Read-out in assay [16]: Interleukin-1 alpha (IL1a), IL1A (gene 3552)
Description: BSK_BE3C_IL1a: BioMAP Diversity Plus: BE3C Assay for Interleukin-1 alpha (IL1a) Biomarker Activity (AID 2283016). The note with it: primary human bronchial epithelial cells; actives raise or lower the signal. An outline of the steps: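 BE3C primary human bronchial epithelium; cpd 24 h; IL-1a by ELISA; bidirectional fit vs DMSO; parallel SRB (0.1% SRB, 10% TCA fix, 560 nm) for cytotoxicity.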

Assay [17] addresses human Retinoic Acid Receptor beta (RARb), RARB (gene 5915) (UniProt P10826). Description: ATG_RARb_TRANS: Attagene TRANS-FACTORIAL HepG2 Assay for human Retinoic Acid Receptor beta (AID 2283004; active = hit-call score of the fitted dose curve at least 0.9, where 1 is the maximum). An outline of the steps:
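HepG2, transient MRTU transfection, NR–Gal4 chimera, 24 h treatment; RT-PCR plus CE fluorescence detection of reporter mRNA; gain of signal vs DMSO.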

In assay [18] the target is Retinoic acid receptor alpha (Homo sapiens) (UniProt P10276). Description: ATG_RARa_TRANS: Attagene TRANS-FACTORIAL HepG2 Assay for human Retinoic Acid Receptor alpha (RARa) (AID 2283005; active = hit-call score of the fitted dose curve at least 0.9, where 1 is the maximum). An outline of the steps:
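HepG2 cells transiently transfected with multiple reporter units expressing chimeric RARα-GAL4 fusion, with GAL4-UAS-driven reporters. After 24 h compound exposure, reporter mRNA induction quantified by RT-PCR and capillary electrophoresis with fluorescent labeling; gain-of-signal fitted relative to DMSO control.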

Assay [19] deals with human Retinoid X Receptor beta (RXRb), RXRB (gene 6257) (UniProt P28702). Description: ATG_RXRb_TRANS: Attagene TRANS-FACTORIAL HepG2 Assay for human Retinoid X Receptor beta (RXRb) (AID 2283013; active = hit-call score of the fitted dose curve at least 0.9, where 1 is the maximum). An outline of the steps: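 Transfect HepG2 with GAL4-UAS multi-reporter constructs (chimeric NR-Gal4, TRANS format); dose compound 24 h; isolate RNA, RT-PCR, FAM primer extension, HpaI digest; quantify by capillary electrophoresis; positive direction vs DMSO.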

Inconclusive results are not listed. The source made the active and inactive calls. The calls were made as follows, unless noted: active = hit-call score of the fitted dose curve at least 0.9, where 1 is the maximum; inactive = score below 0.9.

Broadly, the AC50 is the concentration at which the activity in the assay is half-maximal.

Sequence of human Retinoid X Receptor beta (RXRb), RXRB (gene 6257) (P28702 whole entry, looked up, the tested form may be a part): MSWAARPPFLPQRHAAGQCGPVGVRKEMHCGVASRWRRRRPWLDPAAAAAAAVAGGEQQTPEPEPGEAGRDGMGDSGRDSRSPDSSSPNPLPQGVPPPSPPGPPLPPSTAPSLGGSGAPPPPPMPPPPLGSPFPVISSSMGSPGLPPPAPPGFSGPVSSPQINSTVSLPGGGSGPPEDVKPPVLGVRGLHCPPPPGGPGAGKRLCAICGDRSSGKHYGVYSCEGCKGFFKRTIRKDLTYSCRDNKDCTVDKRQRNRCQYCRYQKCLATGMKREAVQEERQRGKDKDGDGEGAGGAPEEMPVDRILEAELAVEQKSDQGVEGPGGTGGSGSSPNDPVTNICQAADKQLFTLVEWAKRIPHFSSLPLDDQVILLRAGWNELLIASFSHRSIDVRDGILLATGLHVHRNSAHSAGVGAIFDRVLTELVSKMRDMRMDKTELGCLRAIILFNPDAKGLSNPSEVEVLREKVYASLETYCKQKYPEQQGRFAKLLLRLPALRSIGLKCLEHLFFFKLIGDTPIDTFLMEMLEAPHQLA
Sequence of Nuclear receptor subfamily 1 group I member 2 (Homo sapiens) (O75469 whole entry, looked up, the tested form may be a part): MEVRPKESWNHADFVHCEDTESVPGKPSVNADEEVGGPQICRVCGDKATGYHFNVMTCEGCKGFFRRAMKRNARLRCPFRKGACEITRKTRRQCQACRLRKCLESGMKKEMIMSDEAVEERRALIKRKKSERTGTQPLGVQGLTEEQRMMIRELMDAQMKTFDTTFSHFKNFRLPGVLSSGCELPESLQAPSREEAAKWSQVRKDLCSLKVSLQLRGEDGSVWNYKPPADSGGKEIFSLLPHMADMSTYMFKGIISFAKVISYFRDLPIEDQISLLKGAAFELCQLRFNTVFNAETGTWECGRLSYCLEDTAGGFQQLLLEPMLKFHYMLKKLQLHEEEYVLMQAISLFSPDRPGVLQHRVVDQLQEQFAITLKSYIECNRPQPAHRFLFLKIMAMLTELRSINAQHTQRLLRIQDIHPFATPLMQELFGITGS
Sequence of Peroxisome proliferator-activated receptor gamma (Homo sapiens) (P37231 whole entry, looked up): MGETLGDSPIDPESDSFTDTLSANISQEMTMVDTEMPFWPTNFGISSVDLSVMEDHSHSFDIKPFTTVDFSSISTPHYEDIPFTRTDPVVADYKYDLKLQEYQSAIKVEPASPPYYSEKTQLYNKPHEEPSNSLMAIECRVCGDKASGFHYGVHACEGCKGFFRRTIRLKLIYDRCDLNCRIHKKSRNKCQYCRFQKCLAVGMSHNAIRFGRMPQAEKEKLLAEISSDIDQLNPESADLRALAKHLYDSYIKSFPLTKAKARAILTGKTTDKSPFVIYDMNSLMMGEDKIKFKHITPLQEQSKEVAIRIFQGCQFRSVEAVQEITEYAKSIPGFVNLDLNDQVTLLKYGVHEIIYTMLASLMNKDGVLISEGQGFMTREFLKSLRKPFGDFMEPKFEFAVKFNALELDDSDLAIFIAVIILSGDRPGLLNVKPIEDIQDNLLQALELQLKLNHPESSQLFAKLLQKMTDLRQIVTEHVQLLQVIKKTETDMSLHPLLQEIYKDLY
Sequence of Retinoic acid receptor RXR-alpha (Homo sapiens) (P19793 whole entry, looked up, the tested form may be a part): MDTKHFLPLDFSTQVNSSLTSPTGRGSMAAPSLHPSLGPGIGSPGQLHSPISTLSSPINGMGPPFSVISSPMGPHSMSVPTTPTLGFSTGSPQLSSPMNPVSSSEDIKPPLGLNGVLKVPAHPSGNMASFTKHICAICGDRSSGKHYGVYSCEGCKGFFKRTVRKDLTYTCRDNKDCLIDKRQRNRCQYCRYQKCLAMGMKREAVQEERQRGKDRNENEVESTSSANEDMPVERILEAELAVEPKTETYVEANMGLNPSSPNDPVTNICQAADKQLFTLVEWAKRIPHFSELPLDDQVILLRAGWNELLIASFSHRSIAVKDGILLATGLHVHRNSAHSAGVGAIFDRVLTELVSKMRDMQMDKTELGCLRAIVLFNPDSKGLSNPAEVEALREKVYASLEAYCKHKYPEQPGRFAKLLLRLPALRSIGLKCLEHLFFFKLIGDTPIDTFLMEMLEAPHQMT
Sequence of human Peroxisome Proliferator-activated Receptor delta (PPARd), PPARD (gene 5467) (Q03181 whole entry, looked up, the tested form may be a part): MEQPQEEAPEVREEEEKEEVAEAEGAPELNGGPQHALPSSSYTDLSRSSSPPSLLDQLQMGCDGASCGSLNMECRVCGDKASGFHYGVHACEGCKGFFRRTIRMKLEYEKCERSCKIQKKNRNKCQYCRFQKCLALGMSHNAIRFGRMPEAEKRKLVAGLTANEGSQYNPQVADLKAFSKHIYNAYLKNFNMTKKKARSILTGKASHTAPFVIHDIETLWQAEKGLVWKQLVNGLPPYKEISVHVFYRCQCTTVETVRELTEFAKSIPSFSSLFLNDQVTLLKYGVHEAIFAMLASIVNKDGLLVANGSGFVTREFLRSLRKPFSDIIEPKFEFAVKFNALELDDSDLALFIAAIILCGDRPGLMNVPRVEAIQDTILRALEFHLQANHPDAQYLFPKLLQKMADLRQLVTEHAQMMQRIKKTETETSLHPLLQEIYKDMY
Sequence of human Thyroid Receptor alpha (THRa1), THRA (gene 7067) (P10827 whole entry, looked up, the tested form may be a part): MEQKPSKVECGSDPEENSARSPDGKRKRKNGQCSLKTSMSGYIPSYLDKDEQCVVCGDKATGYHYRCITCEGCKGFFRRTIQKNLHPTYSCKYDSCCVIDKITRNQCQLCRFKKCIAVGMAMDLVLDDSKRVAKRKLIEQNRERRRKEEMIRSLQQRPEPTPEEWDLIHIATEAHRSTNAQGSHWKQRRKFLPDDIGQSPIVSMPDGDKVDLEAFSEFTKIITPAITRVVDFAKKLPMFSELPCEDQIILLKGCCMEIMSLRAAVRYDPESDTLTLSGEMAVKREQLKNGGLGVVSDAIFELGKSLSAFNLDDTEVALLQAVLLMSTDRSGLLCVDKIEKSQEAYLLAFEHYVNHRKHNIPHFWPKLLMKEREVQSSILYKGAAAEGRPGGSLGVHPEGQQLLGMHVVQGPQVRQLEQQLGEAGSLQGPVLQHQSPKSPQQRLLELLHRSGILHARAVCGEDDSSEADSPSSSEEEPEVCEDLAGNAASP
Sequence of human Retinoic Acid Receptor gamma (RARg), RARG (gene 5916) (P13631 whole entry, looked up): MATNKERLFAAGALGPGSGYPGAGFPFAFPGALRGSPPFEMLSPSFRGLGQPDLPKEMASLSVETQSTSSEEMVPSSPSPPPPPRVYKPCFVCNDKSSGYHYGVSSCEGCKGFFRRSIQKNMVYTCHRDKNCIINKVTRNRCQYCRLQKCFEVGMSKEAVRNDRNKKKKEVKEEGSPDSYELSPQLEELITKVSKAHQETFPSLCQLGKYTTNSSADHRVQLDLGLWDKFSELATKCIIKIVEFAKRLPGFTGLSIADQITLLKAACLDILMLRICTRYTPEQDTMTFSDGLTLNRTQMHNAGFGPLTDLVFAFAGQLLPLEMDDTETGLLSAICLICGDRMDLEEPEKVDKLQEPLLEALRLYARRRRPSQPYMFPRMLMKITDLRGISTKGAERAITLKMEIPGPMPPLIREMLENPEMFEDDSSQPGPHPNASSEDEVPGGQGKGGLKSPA
Sequence of human RAR-related Orphan Receptor gamma (RORg), RORC (gene 6097) (P51449 whole entry, looked up, the tested form may be a part): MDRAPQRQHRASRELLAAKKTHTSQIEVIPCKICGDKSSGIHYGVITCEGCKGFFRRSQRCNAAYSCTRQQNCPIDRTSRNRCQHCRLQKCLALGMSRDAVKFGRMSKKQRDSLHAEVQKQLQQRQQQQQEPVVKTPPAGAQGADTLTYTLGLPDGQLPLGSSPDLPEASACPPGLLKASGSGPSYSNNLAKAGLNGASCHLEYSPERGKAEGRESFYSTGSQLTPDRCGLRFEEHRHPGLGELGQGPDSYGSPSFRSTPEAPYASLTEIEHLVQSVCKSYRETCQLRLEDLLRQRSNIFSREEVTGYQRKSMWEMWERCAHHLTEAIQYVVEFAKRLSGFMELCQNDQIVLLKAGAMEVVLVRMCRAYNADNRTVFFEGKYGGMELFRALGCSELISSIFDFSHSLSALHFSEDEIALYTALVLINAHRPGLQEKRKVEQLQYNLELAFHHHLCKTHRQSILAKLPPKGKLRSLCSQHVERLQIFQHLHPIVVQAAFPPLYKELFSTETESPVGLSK
Sequence of E-selectin (Homo sapiens) (P16581 whole entry, looked up): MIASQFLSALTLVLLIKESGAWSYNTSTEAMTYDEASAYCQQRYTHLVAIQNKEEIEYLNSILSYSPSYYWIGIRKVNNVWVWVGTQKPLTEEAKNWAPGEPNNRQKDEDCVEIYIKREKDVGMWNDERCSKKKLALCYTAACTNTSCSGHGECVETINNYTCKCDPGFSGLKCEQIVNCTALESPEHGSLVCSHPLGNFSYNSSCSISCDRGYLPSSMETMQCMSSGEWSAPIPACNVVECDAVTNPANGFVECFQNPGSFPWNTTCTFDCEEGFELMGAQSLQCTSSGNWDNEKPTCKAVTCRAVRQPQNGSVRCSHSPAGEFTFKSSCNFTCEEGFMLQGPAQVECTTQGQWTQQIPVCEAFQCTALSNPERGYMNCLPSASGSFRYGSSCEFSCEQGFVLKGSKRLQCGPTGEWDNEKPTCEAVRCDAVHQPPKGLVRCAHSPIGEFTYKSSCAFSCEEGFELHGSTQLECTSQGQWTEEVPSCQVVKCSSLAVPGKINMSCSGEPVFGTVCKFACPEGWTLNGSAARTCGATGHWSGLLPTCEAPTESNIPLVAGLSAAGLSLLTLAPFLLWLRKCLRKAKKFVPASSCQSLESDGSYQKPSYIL
Sequence of human Retinoic Acid Receptor beta (RARb), RARB (gene 5915) (P10826 whole entry, looked up, the tested form may be a part): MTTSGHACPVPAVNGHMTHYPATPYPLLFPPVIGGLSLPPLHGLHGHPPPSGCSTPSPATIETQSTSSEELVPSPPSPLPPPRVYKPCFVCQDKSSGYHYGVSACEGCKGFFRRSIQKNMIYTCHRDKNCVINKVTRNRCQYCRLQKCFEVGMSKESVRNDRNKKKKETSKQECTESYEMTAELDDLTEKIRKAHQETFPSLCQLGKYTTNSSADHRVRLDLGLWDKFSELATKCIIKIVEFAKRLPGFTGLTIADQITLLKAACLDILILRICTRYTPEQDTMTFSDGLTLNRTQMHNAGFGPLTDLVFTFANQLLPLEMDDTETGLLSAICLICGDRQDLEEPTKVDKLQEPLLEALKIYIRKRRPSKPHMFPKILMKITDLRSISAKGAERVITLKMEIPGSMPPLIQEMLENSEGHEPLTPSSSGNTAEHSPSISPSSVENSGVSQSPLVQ

`CC(COc1ccc(Oc2ccccc2)cc1)Oc1ccccn1` (centres undefined): the outcome in [1], in assay [2], in [3], in [4], in assay [5] and in assay [7] was inactive. Further, the compound was classed as inactive in assay [8], in [9], in assay [10] and in assay [11]. The AC50 in assay [6] is 14.5 µM (active); in [12], 21 µM (active).

Regarding `CCc1cccc(CC)c1N(COC)C(=O)CCl`, the AC50 in [1] was 31.4 µM (active); in [2] it was 22.4 µM (active); in assay [5] it was 28.5 µM (active); in assay [6], 1.79 µM (active); in assay [9], 21.2 µM (active); in [10] it was 14.4 µM (active). Further, the half-maximal activity concentration (AC50) in [11] is 22 µM (active); in assay [12], 20 µM (active). For the same compound, the result in [3], in assay [7], in assay [13], in assay [14], in assay [15] and in [16] was inactive.

As for `C#CCC1=C(C)C(OC(=O)C2C(C=C(C)C)C2(C)C)CC1=O` (centres undefined), the result in assay [1], in assay [2], in assay [3], in assay [17], in [18] and in assay [13] was inactive. The outcome in [14], in [19] and in assay [16] was inactive. The concentration at half-maximal activity (AC50) is 28.8 µM (active) in [5]; 28 µM (active) in [6]; 3.12 µM (active) in assay [7]; 36 µM (active) in assay [9]; 32.2 µM (active) in assay [10]; 20.6 µM (active) in assay [11]. Moreover, the AC50 in assay [12] is 20 µM (active).

On to `CCOP(=S)(OCC)Oc1cc(C)nc(C(C)C)n1`, for which the result in [1], in assay [2], in assay [3], in assay [4], in [5] and in assay [7] was inactive. In addition, the call in assay [14], in assay [19], in assay [15], in assay [9], in assay [10] and in assay [11] was inactive. Moreover, the result in [12] was inactive. Moreover, the half-maximal activity concentration (AC50) in assay [6] was 50 µM (active).

As to `CCCCOC(=O)[C@@H](C)Oc1ccc(Oc2ccc(C#N)cc2F)cc1`, the outcome in assay [1], in [2], in [3], in [4], in assay [5] and in assay [6] was inactive. Further, the compound was classed as inactive in [7], in assay [8], in [14], in [15], in [9] and in assay [16]. Moreover, the result in [10], in assay [11] and in [12] was inactive.

For the compound `CC(C)N(C(=O)SCC(Cl)=C(Cl)Cl)C(C)C`, the AC50 in assay [1] is 35.5 µM (active); in [2], 32 µM (active); in assay [5], 34.7 µM (active); in assay [9], 30.7 µM (active); in assay [10] it was 31.1 µM (active); in assay [11], 32.2 µM (active). In [12], the AC50 was 32.9 µM (active). The outcome in assay [3], in assay [17], in assay [18], in [7], in assay [13] and in assay [14] was inactive. In addition, the result in [19] and in [15] was inactive.

`CSC1=N[C@@](C)(c2ccccc2)C(=O)N1Nc1ccccc1`: the outcome in [1], in assay [3], in assay [6], in assay [7], in [14] and in assay [19] was inactive. The compound was called inactive in assay [15], in assay [16] and in assay [10]. The concentration at half-maximal activity (AC50) is 25.3 µM (active) in assay [2]; 18.9 µM (active) in assay [5]; 6.26 µM (active) in [9]; 27.8 µM (active) in assay [11]; 5.87 µM (active) in [12].

Regarding `CC(C)=CC1C(C(=O)OCN2C(=O)C3=C(CCCC3)C2=O)C1(C)C` (centres undefined), the half-maximal activity concentration (AC50) in assay [1] is 14.4 µM (active); in assay [5], 15.6 µM (active); in [6], 50 µM (active); in [7] it was 40.2 µM (active); in [9], 26.9 µM (active); in assay [10], 7.53 µM (active). Also, the AC50 in assay [12] is 27.9 µM (active). Moreover, the result in [2], in assay [4], in assay [8], in assay [14], in assay [19] and in assay [15] was inactive. Further, the result in [11] was inactive.

The record behind these values is PubChem BioAssay (EPA / NIEHS).
